From PubChem BioAssay AID1159580 (chemical genetic matrix, 2015)
Where “and” joins values, the source holds several entries; their conditions need not be identical. Equal entries are not always repeated. Among all 5,500 compounds or so, about 2,000 (36%) were called active. Not shown: some 18% with an inconclusive outcome. Rule as the data show it: active = normalized growth mostly below about 0.91 (no sharp cut-off); inconclusive = no clear call, values can overlap the other calls; inactive = mostly above about 0.92. The list shows a part of the results.

Assay: chemical genetic growth profiling, strain panel (AID 1159580);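 also: tested at 20 µM; growth read once vehicle control cultures reached saturation at 30 °C; 1 = growth at the plate median or of vehicle wells; lower values mean less growth of the strain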
Conditions: S. cerevisiae deletion strains, growth OD

Measured: normalized growth

CC(=O)OC[C@@]1(O)C[C@@]23CCC4c5ccoc5CC[C@]4(C)C2CC[C@@H]1C3 (some centres not stated)
inactive: locus YAL013W, strain DEP1, hits give low values 0.985 | locus YAL021C, strain ccr4, hits give low values 1.03 | locus YAL030W, strain snc1, hits give low values 1.02 | locus YBL061C, strain skt5, hits give low values 0.988 | locus YBR009C, strain hhf1, hits give low values 0.97 | locus YBR021W, strain FUR4, hits give low values 0.964 | locus YBR023C, strain chs3, hits give low values 0.953 | locus YBR171W, strain sec66, hits give low values 0.986 | locus YBR229C, strain ROT2, hits give low values 0.998 | locus YBR231C, strain swc5, hits give low values 1.01 | locus YBR279W, strain paf1, hits give low values 1.02 | locus YCL011C, strain gbp2, hits give low values 0.998 | locus YCL016C, strain dcc1, hits give low values 0.975 | locus YCL029C, strain bik1, hits give low values 0.963 | locus YCL061C, strain MRC1, hits give low values 0.98 | locus YCL069W, strain vba3, hits give low values 1 | locus YCR088W, strain abp1, hits give low values 0.997 | locus YDL005C, strain med2, hits give low values 1.02 | locus YDL035C, strain GPR1, hits give low values 0.899 | locus YDL040C, strain nat1, hits give low values 1 | locus YDL074C, strain BRE1, hits give low values 0.88 | locus YDL101C, strain DUN1, hits give low values 0.986 | locus YDL134C, strain PPH21, hits give low values 0.973 | locus YDL185W, strain tfp1, hits give low values 0.968 | locus YDL192W, strain arf1, hits give low values 0.932 | locus YDR001C, strain nth1, hits give low values 1 | locus YDR069C, strain doa4, hits give low values 1.02 | locus YDR101C, strain arx1, hits give low values 0.965 | locus YDR150W, strain NUM1, hits give low values 0.948 | locus YDR159W, strain sac3, hits give low values 0.991 | locus YDR162C, strain NBP2, hits give low values 0.97 | locus YDR195W, strain ref2 0.993 | locus YDR297W, strain sur2, hits give low values 1.01 | locus YDR334W, strain swr1, hits give low values 1.01 | locus YDR335W, strain msn5, hits give low values 1 | locus YDR388W, hits give low values 0.977 | locus YDR502C, strain sam2, hits give low values 0.956 | locus YEL003W, strain gim4, hits give low values 1 | locus YEL037C, strain rad23, hits give low values 0.992 | locus YEL061C, strain CIN8 (second series), hits give low values 1 | locus YEL061C, strain CIN8, hits give low values 0.986 | locus YER015W, strain faa2, hits give low values 1.01 | locus YER016W, strain bim1, hits give low values 0.996 | locus YER110C, hits give low values 0.95 | locus YER111C, strain swi4, hits give low values 0.995 | locus YER155C, strain BEM2 (second series), hits give low values 0.987 | locus YER155C, strain BEM2, hits give low values 0.972 | locus YER167W, strain BCK2, hits give low values 0.929 | locus YFR010W, strain ubp6, hits give low values 0.985 | locus YGL078C, strain dbp3, hits give low values 0.966 | locus YGL086W, strain mad1, hits give low values 0.931 | locus YGL167C, strain pmr1, hits give low values 1 | locus YGL173C, strain kem1, hits give low values 1.03 | locus YGL227W, strain vid30, hits give low values 1.01 | locus YGL240W, strain doc1, hits give low values 1 | locus YGL248W, strain PDE1, hits give low values 0.98 | locus YGR078C, strain PAC10, hits give low values 0.934 | locus YGR135W, strain pre9, hits give low values 0.95 | locus YGR252W, strain gcn5, hits give low values 0.912 | locus YHR027C, strain rpn1, hits give low values 1.01 | locus YHR030C, strain SLT2, hits give low values 0.943 and 0.867 | locus YHR079C, strain IRE1, hits give low values 0.918 | locus YHR094C, strain hxt1, hits give low values 0.96 | locus YHR129C, strain ARP1, hits give low values 0.985 | locus YHR200W, strain rpn10, hits give low values 0.96 | locus YIL066C, strain RNR3, hits give low values 0.981 | locus YIL073C, strain SPO22, hits give low values 0.991 | locus YIL125W, strain kgd1, hits give low values 0.965 | locus YIR030C, strain dcg1, hits give low values 0.974 | locus YJL092W, strain hpr5, hits give low values 1 | locus YJL095W, strain BCK1 (second series), hits give low values 1.01 | locus YJL095W, strain BCK1, hits give low values 0.909 and 0.89 | locus YJL115W, strain asf1, hits give low values 1.01 | locus YJL129C, strain trk1, hits give low values 0.984 | locus YJL134W, strain LCB3, hits give low values 0.973 | locus YJL154C, strain vps35, hits give low values 1 | locus YJL164C, strain tpk1, hits give low values 0.973 | locus YJL166W, strain qcr8, hits give low values 0.996 | locus YJL168C, strain set2, hits give low values 0.983 | locus YJL187C, strain SWE1 (second series), hits give low values 0.961 | locus YJL187C, strain SWE1, hits give low values 1.01 | locus YJR043C, strain POL32, hits give low values 0.954
active: locus YAL026C, strain drs2, hits give low values 0.901 | locus YDR137W, strain rgp1, hits give low values 0.805 | locus YDR318W, strain mcm21, hits give low values 0.911 | locus YDR392W, strain spt3, hits give low values 0.576 | locus YGL253W, strain hxk2, hits give low values 0.91 | locus YGR229C, strain SMI1, hits give low values 0.804 | locus YHR013C, strain ard1, hits give low values 1.19 [resistant] | locus YHR079C, strain IRE1 (second series), hits give low values 0.924 | locus YHR142W, strain chs7, hits give low values 0.846 | locus YJR066W, strain TOR1, hits give low values 0.825
